The source of these data is the supplement of paper PMC11417369.

± gives the standard deviation of the averaged measurements. Whole data set: some 25,000 sequences, median “ln(normalized median fluorescence intensity)” near 7.9, cut for the highest 2% near 11. What follows is part of a selection rich in the highest values, with near analogues and random picks from the rest.

The test concerns PfAP2-I AP2 domain 3 (GST-tagged). The test is described as follows: gcPBM binding intensity (ln(normalized median fluorescence intensity)); higher = stronger DNA binding. The procedure, abridged:
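In this array assay, P. falciparum DNA-binding domains with a GST tag, expressed in E. coli, were applied for 1 h to primer-extended double-stranded 36-bp intergenic genomic probes and negative controls on an Agilent 4 × 180k array. Bound protein was visualised with Alexa488 anti-GST antibody at 488 nm. Binding intensity is the highest Masliner-normalised natural-log median intensity across replicate spots of either probe orientation.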
Regarding TGGTTTATTTATTAAGTGCATAAATGCAATATATAT, the “gcPBM binding intensity (ln)” value came to 10.6 ± 0.44. On to “TTTTATTAAAACCACGCATGCAGAGGAAACGGTGAG [TGCATGCA_site1029]”, for which the “gcPBM binding intensity (ln)” value stood at 8.45 ± 0.64. On to “TATATATATATATATGCATGTACATATATTTGTTAT [TGCATGCA_site379]”, for which the “gcPBM binding intensity (ln)” value was found to be 9.45 ± 0.14.

As for “ATATAATATTTATATGCACACTTTTCTATATATAAG [CACACA_site6100]”, the “gcPBM binding intensity (ln)” value stood at 9.77 ± 0.15. With “TCTAATTTAAAATACACACACATATCTATAATATAT [CACACA_site7029]”, the “gcPBM binding intensity (ln)” value amounted to 7.63 ± 0.28. To “TATAGATACACTTTGTGTACATAAAAATTGTATTAA [XGTACX_site7137]” belongs 7.66 ± 0.29; to “ATATATATATATATATGTACATACATACAATCATAT [XGTACX_site6410]”, 9.38 ± 0.54; to “TATTATATTTGTATGTGTACTTATATGGTTGTAATA [XGTACX_site4548]”, 7.87 ± 0.26. For the sequence “AATTAAATTACTTATACACACATAAAATGTCTGTAT [CACACA_site997]”, the “gcPBM binding intensity (ln)” value stood at 7.76 ± 0.34.

As to “GAATAATATGGACATACACACATATACATACCTATA [CACACA_site7075]”, the “gcPBM binding intensity (ln)” value is 8.07 ± 0.59. As for “ATAAATAAGATACGTACACACATATACAAAATATAC [CACACA_site3661]”, the figure is 8.14 ± 0.26; as for “GAAACTATGTAATGCACACCAAAATAAAATTATTAA [CACACA_site1904]”, 10.9 ± 1.

Regarding TTTATACATACATTCGTGCACATACGTATAACATAT, the “gcPBM binding intensity (ln)” value worked out at 11.2 ± 0.19.

Take CTTATAAGAATACTAGTGCACATAATTTAACGAAAA: the “gcPBM binding intensity (ln)” value came out at 11 ± 0.59. As for CATATAAAAAATATGGTGCAGTTTTTTTTTTTTTTT, the “gcPBM binding intensity (ln)” value is 10.2 ± 0.23. As for ATAATGAACAAAGTAGTGCACTTTCCTTATCTTTTC, the figure is 11.4 ± 0.26. To “TAATATAATATATGCACACAAATATGTATTTATGTG [CACACA_site5210]” belongs 9.14 ± 0.014; to “GGTTATATATTTTTTGCACACCAAAAAAGAGAATAT [CACACA_site2731]”, 9.56 ± 0.14; to “TGAATATTCATATGCACACAAATTAATATACATAAT [CACACA_site442]”, 8.675 ± 0.021. As to CATTATGTACAAAAAGTGCAATATATATTAACACTG, the “gcPBM binding intensity (ln)” value turned out to be 11 ± 0.43.

For “TATTTATAAATGAACACACACGCAATTTGAATCGAA [CACACA_site3371]”, the “gcPBM binding intensity (ln)” value turned out to be 8.04 ± 0.46. For the sequence “ATATATATATATATATGTACTAATTAATATTTCGAG [XGTACX_site580]”, the “gcPBM binding intensity (ln)” value came to 9.45 ± 0.49. As for “TGTATATATTTGTGCACACCAAAGTTTGATTTTATT [CACACA_site1860]”, the figure is 10.9 ± 0.099; as for ATATATCATATTATAGTGCATTTATAATAATATTAT, 10.8 ± 0.13. As for “TCGTTATCCATCTTCACACATATATATAGTAATATA [CACACA_site5492]”, the figure is 8.27 ± 0.49; as for “ATGTTATTAATAATTGCACACATTTTTTTTTTTTTT [CACACA_site3920]”, 9.12 ± 0.23; as for “CCTTTCCTTTTATAAGTGCATATAACAAATGTATAC [GTGCAC_site9872]”, 10 ± 0.11. To “ATTTTCTTTTCCATAGTGCAATATAATTATCCATCA [GTGCAC_site9547]” belongs 11.3 ± 0.39; to “CTTAAACTTTTAAATACACACATACAGACATACACA [CACACA_site6401]”, 8.055 ± 0.021; to “ATTGTGCACTTATATGCACACATTTTAGTTTTTTTT [CACACA_site2028]”, 11.4 ± 0.69. For “TTAACAAAATTTTTAACACACAAAAAAAAAAAAAAA [CACACA_site1828]”, the “gcPBM binding intensity (ln)” value stood at 8.2 ± 0.8. Turning to “TATGTACACCCATATACACACCTCTATAATATATAT [CACACA_site4563]”, the “gcPBM binding intensity (ln)” value was determined as 8.38 ± 0.18. On to “AAAGAAGGGAAACACACACACACACCCACAAAAAAA [CACACA_site3766]”, for which the “gcPBM binding intensity (ln)” value stood at 8.17 ± 0.21. In the case of “TACTTATTTGATTGGGTGCATATATATAGTATGTAT [GTGCAC_site9845]”, the “gcPBM binding intensity (ln)” value stood at 11 ± 0.73. For the sequence “ATATTATATTTCTTTTGTACATATTATATAATATAT [XGTACX_site7198]”, the “gcPBM binding intensity (ln)” value is 8.1 ± 0.56. For the sequence “GTATAGAGAAAAAACTGTACTTTATATAAATATTTA [XGTACX_site3972]”, the “gcPBM binding intensity (ln)” value was 7.53 ± 0.3. For the sequence “TTATAAAAAAAAAAAAAAAAAAAAACCAATATAATA [CACACA_negctrl_site968]”, the “gcPBM binding intensity (ln)” value was determined as 7.3 ± 0.48. Regarding “TGTGTATTTATAAATACACACCAAATGTTAATATAT [CACACA_site6904]”, the “gcPBM binding intensity (ln)” value was found to be 8.03 ± 0.47. To “TTTTTTTTGTATTAATGTACATATAACTTTTTTTTT [XGTACX_site7903]” belongs 7.7 ± 0.49. As for ACGCAATATTAACAAGTGCATTATAACACATAACAT, the figure is 11.3 ± 0.61; as for “AATTTGTAAAATAAGGTGCGTATAAAAAATTATATT [GTGCAC_site9676]”, 9.71 ± 0.2; as for “TTCATTAAAGTTATTACACACAGTTCTTCAACCAAA [CACACA_site7613]”, 7.88 ± 0.46. For the sequence “TTATGTTCTTAATGCACACTTATAAGTATCTTATAA [CACACA_site1394]”, the “gcPBM binding intensity (ln)” value stood at 10.99 ± 0.028.

For the sequence “CACTTTAATTTATGCACACATATGGAACAACAGCCA [CACACA_site994]”, the “gcPBM binding intensity (ln)” value worked out at 10.2 ± 0.38. To TGTTTTATTTAGAAGGTGCACATTAATATTAAATAA belongs 11.3 ± 0.45; to “ATATATATATATATTACACACTTTTTCTTTTTTTTT [CACACA_site2780]”, 9.41 ± 0.35. To “TACTATTTTTATAATACACACATATATTTGTGATAT [CACACA_site1775]” belongs 7.84 ± 0.44.
